Screens from PubChem BioAssay.
Bfl-1 A1 inh – inhibitors of the anti-apoptotic protein A1, read as caspase activation. caspase activation, % (concentration not given with the values). MEF A1-2A-BIM cells, Caspase-Glo 3/7 luminescence, 3 h; percent of clofoctol response, vehicle zero. 0.066% of 330,000 active. AID 2462;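 active means over half of replicate activation scores above 10%, or exactly half above 10 with the replicate mean above 10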
697 NFkB inh – lowers PMA/ionomycin-induced NF-kB signal in 697 B cells; inhibition, % at 4 µM; 697 B-cell NF-kB luciferase reporter, 16 h; AID 435022; 0.33% of 330,000 active; in the data active means inhibition above about 35%
Beta cell apopt – blocks beta cell apoptosis; INS-1E cytokine-induced death, ATP luminescence, 48 h; percent of positive-control rescue, neutral wells zero; protection from apoptosis, % (no concentration beside the values); 0.8% of 300,000 active; AID 435005;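 active means Every replicate reaches about 75%, or at least half do and their mean reaches it too, limit read from the data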;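 further: higher means more ATP so stronger rescue from cytokine killing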
NTR1 ag – agonists of human neurotensin receptor NTR1. P30989. activation, % at 20 µM. AID 493036. NTR1-U2OS beta-arrestin-GFP spot imaging, agonist mode. 0.17% of 330,000 active;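 active means activation at or above 40% of the spot to cytoplasm intensity ratio, with at least 20 cells analyzed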
Target sequence (P30989 whole entry, looked up): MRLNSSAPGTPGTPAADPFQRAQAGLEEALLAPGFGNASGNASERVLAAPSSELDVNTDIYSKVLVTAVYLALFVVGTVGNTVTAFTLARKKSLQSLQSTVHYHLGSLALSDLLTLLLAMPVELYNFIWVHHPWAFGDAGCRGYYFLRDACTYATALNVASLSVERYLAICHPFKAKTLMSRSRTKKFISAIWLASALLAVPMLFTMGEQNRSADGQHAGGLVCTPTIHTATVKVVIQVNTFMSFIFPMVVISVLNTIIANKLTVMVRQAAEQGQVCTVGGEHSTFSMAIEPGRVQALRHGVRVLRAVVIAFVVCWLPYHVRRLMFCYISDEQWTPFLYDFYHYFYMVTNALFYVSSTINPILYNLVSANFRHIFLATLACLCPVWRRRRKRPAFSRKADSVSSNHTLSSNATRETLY
Mdm2-MdmX inh – human Mdm2/MdmX binding inhibition; O15151+Q00987; SaOS-2 split-luciferase Mdm2/MdmX complementation, luminescence; inhibition, % at 8 µM; 3% of 330,000 active;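 active means inhibition of at least 50% at 8 µM in the primary screen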
Jurkat NFkB inh – inhibitors of the PMA/ionomycin-induced NF-kB reporter in Jurkat cells; PMA/ionomycin-induced NF-kB luciferase reporter, luminescence; inhibition, % at 4 µM; 0.53% of 330,000 active; in the data active means inhibition above about 50%
Mdm2 MdmX conf – human Mdm2/MdmX binding inhibition, confirmed | shares compounds with Mdm2-MdmX inh | luminescent assay | inhibition, % at 8 µM | 55% of 10,000 active; in the data active means inhibition above about 40%
FLuc counter – full-length luciferase inhibition in Mdm2/MdmX counter-screen | SaOS-2 full-length luciferase counterscreen, luminescence | 77% of 6,200 active | AID 504607 | inhibition, % at 8 µM | shares compounds with Mdm2-MdmX inh;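 active means mean inhibition at 8 µM reaching about 37%, which flags the compound as non-specific, limit read from the data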;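 further: p53-null SaOS-2 cells with luciferase driven by a doxycycline-inducible promoter; compound on cells about two nights before reading with doxycycline added after day one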
Numbers stand for hits; i = inactive; nt = no result given. A selection: hits, their analogues and other compounds. The true share with any hit is near 3.8%.

SMILES	Bfl-1 A1 inh	697 NFkB inh	Beta cell apopt	NTR1 ag	Mdm2-MdmX inh	Jurkat NFkB inh	Mdm2 MdmX conf	others
CC(C)(C)OC(=O)NCCc1nnc(S(=O)(=O)Cc2ccc(Cl)cc2Cl)o1	5.9	i	i	i	76.8	i	59.0	FLuc counter=i
Cc1cc(-c2ccccc2)nc2cc(C(=O)N(Cc3ccccc3)Cc3ccccc3)nn12	i	i	i	i	50.6	i	i
O=S(=O)(/C=C/c1ccccc1)Oc1ccccc1	i	i	i	i	75.8	i	50.5	FLuc counter=77.8
COc1ccc(C(=O)O/N=C(\N)c2ccccn2)c(OC)c1	i	i	i	i	69	i	i
Clc1ccc2oc3c(Cl)ncnc3c2c1	i	i	i	i	71.1	i	i
COc1ccc(C(=O)O/N=C(/c2ccccc2)c2ccncc2)cc1OC	i	i	i	i	i	i	nt
COc1cccc(/C=N\NC(=O)Cn2nnc3ccccc32)c1O	i	i	i	i	i	i	nt
CCCCC(C(=O)NC(C)(C)C)N(Cc1ccccc1Cl)C(=O)c1snc(C(N)=O)c1N (centres undefined)	nt	i	nt	i	i	i	nt
COc1cc2c3c(c1)C(C)=CC(C)(C)N3C(=O)C2=O	i	i	i	i	56	i	i
COc1cccc(-c2c(C(=O)N/N=C(\C)c3ccc(Cl)s3)nnn2-c2nonc2N)c1	i	i	i	i	i	i	nt
Cc1cnc(=O)[nH]c1SCC(=O)Nc1nccs1	i	i	i	i	i	i	nt
O=P(O)(C(O)c1ccccc1)C(O)c1ccccc1 (centres undefined)	i	i	i	i	i	i	nt
CC(=O)N1CCN(c2ccc(S(=O)(=O)N3CCOCC3)cc2[N+](=O)[O-])CC1	i	i	i	i	i	i	nt
Cc1cc(C)nc(NC(=O)c2c(F)c(F)c(F)c(C(=O)Nc3cc(C)cc(C)n3)c2F)c1	i	i	i	i	83	i	65	FLuc counter=i
COc1ccc(Nc2cc(Nc3cc(OC)c(OC)c(OC)c3)ncn2)cc1	i	i	i	i	65	i	i
CCCN(CC(=O)Nc1ccccc1C)C(=O)COc1c(C)cccc1C	i	i	i	i	i	i	nt
O=C(CCNC(=O)c1ccco1)NCc1ccc(F)cc1	i	i	i	i	i	i	nt
Cc1ccc(OCC(=O)N2CCN(C(=O)Cc3ccccc3)CC2)cc1	i	i	i	i	i	i	nt
O=C(Nc1ccc(NC(=O)c2sc3ccccc3c2Cl)cc1)c1ccco1	i	i	i	i	77	i	i	FLuc counter=46
COc1ccc(Cc2nnc(NC(=O)C3CC(=O)N(c4ccccc4C)C3)s2)cc1OC (centres undefined)	i	i	nt	i	i	i	nt
O=C(Nc1ccc2ncccc2c1)c1ccccc1Br	i	i	i	i	i	i	nt
Brc1ccccc1/C=N/Nc1ccccn1	i	i	i	i	i	i	nt
O=C(NCCCCNC(=O)c1ccc(Br)cc1)c1ccc(Br)cc1	i	i	i	i	77	i	i
COc1ccc(NC(=O)c2sc3nc(C)cc(C)c3c2N)cc1	i	i	i	i	i	i	nt
COc1ccc(/C(N)=N/OC(=O)c2cccc([N+](=O)[O-])c2C)cc1OC	i	i	i	i	i	i	nt
CC(C)N(Cc1ccc(F)cc1)C(=O)c1cc2ccccc2oc1=O	i	i	i	i	i	i	nt
CCCCC(=O)NC(c1ccccc1OC)c1ccc2cccnc2c1O (centres undefined)	i	i	96	i	87	i	83	FLuc counter=52
CN(CC(=O)Nc1cccc(F)c1)C(=O)CN1C(=O)C2CCCCC2C1=O (centres undefined)	i	i	i	i	i	i	nt
Cc1ccc(S(=O)(=O)Nc2cccnc2)c(C)c1C	i	i	i	i	i	i	nt
COc1ccc(N2CCN(C(=O)Nc3ccc(S(=O)(=O)N(C)C)cc3)CC2)cc1	i	i	i	i	i	i	nt
